The target of test [1] is Sphingosine kinase 1 (Homo sapiens) (UniProt Q9NYA1). As to conditions: at 1 µM.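 Also: mean SPHK1 inhibition value reported from the GSK PKIS kinase panel screen.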
Test [2] deals with T1, Sphingosine kinase 2 (Homo sapiens) (UniProt Q9NRA0).
T1 sequence (whole entry): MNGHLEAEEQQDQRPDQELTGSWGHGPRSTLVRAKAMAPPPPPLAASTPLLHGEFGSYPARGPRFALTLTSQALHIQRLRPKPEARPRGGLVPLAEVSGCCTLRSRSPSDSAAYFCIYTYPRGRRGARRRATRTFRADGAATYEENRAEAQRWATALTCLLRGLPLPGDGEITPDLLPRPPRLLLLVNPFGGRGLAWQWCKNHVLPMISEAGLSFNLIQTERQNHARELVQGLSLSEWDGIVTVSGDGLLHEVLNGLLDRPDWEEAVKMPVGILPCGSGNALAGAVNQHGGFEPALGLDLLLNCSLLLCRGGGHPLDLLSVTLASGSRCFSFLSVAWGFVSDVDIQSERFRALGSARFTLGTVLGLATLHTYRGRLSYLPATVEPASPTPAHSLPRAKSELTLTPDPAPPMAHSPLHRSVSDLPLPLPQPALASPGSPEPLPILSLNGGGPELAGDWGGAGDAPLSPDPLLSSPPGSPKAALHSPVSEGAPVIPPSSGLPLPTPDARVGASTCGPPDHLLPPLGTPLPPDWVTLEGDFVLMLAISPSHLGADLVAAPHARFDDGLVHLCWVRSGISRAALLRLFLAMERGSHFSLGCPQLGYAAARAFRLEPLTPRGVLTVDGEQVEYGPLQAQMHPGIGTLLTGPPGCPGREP
As to conditions: at 0.1 µM.

For test [3], the target named is T1, Sphingosine kinase 2 (Homo sapiens). As to conditions: at 1 µM.
Test [4] has as its target Casein kinase II subunit alpha (Homo sapiens) (UniProt P68400). As to conditions: at 0.1 µM.
Test [5] shares this target. As to conditions: at 1 µM.
Test [6] deals with T2, Inhibitor of nuclear factor kappa-B kinase subunit alpha (Homo sapiens) (UniProt O15111).
T2 sequence (whole entry): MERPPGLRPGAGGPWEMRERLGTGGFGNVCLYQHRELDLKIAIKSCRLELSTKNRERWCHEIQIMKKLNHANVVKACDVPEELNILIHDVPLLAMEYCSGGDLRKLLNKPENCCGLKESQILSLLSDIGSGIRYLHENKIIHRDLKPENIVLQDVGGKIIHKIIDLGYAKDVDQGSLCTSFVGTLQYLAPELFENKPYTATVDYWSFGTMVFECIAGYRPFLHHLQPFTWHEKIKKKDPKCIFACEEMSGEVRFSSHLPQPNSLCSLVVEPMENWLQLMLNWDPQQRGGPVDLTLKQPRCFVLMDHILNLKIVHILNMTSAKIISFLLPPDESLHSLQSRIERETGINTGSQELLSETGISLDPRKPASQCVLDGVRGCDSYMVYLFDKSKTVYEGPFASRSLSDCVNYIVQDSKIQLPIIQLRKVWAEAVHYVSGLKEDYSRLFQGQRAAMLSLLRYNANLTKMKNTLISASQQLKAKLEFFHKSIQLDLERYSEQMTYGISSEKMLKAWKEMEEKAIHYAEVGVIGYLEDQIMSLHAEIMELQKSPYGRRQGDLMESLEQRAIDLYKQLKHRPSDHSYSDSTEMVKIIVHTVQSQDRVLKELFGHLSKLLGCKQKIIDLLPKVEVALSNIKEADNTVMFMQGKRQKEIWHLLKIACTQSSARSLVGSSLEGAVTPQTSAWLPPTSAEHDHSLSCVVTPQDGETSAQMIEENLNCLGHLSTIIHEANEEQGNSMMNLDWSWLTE
As to conditions: at 0.1 µM.

Test [7] deals with T2, Inhibitor of nuclear factor kappa-B kinase subunit alpha (Homo sapiens). As to conditions: at 1 µM.
The target of test [8] is T3, Inhibitor of nuclear factor kappa-B kinase subunit beta (Homo sapiens) (UniProt O14920).
T3 sequence (whole entry): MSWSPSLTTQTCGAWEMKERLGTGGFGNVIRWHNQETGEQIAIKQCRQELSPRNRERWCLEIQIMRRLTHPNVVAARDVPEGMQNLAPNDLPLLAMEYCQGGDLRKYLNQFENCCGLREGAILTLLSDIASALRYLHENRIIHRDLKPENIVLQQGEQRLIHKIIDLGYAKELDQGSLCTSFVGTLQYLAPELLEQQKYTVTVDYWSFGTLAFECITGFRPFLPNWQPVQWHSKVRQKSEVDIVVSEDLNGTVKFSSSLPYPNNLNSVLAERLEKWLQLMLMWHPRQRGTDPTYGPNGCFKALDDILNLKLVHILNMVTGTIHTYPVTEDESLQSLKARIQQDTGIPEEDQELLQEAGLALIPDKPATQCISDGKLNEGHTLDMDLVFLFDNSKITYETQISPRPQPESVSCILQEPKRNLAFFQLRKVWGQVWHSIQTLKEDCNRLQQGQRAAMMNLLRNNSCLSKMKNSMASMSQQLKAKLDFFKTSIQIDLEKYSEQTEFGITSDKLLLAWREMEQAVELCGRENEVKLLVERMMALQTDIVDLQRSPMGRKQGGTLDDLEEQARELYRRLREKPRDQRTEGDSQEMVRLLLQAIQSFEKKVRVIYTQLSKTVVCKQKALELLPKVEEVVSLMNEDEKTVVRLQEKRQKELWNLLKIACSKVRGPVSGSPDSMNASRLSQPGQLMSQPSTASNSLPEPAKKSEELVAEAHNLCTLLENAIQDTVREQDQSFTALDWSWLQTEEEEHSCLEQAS
As to conditions: at 0.1 µM.

Test [9] concerns the target T3, Inhibitor of nuclear factor kappa-B kinase subunit beta (Homo sapiens). As to conditions: at 1 µM.
The target in test [10] is T4, Inhibitor of nuclear factor kappa-B kinase subunit epsilon (Homo sapiens) (UniProt Q14164).
T4 sequence (whole entry): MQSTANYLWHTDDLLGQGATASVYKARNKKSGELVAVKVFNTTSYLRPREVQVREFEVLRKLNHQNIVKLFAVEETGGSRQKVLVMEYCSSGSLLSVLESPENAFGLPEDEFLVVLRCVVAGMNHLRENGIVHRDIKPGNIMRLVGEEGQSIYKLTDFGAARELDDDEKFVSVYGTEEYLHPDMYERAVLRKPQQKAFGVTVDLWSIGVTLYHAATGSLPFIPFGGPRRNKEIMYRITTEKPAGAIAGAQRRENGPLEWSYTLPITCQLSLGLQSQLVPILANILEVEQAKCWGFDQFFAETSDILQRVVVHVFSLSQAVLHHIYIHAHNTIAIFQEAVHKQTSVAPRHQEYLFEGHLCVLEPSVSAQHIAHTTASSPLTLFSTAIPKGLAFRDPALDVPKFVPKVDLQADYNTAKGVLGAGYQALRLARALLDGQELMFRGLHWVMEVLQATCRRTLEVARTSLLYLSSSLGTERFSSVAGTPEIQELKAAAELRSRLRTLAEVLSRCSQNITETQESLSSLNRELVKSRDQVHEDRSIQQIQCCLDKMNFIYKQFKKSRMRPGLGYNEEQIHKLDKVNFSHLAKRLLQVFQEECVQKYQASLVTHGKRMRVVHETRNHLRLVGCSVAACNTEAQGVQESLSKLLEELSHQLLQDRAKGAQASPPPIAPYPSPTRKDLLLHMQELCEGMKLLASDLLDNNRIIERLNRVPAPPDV
As to conditions: at 0.1 µM.

Test [11] concerns the target T4, Inhibitor of nuclear factor kappa-B kinase subunit epsilon (Homo sapiens). As to conditions: at 1 µM.
The target of test [12] is T5, Serine/threonine-protein kinase Nek1 (Homo sapiens) (UniProt Q96PY6).
T5 sequence (whole entry): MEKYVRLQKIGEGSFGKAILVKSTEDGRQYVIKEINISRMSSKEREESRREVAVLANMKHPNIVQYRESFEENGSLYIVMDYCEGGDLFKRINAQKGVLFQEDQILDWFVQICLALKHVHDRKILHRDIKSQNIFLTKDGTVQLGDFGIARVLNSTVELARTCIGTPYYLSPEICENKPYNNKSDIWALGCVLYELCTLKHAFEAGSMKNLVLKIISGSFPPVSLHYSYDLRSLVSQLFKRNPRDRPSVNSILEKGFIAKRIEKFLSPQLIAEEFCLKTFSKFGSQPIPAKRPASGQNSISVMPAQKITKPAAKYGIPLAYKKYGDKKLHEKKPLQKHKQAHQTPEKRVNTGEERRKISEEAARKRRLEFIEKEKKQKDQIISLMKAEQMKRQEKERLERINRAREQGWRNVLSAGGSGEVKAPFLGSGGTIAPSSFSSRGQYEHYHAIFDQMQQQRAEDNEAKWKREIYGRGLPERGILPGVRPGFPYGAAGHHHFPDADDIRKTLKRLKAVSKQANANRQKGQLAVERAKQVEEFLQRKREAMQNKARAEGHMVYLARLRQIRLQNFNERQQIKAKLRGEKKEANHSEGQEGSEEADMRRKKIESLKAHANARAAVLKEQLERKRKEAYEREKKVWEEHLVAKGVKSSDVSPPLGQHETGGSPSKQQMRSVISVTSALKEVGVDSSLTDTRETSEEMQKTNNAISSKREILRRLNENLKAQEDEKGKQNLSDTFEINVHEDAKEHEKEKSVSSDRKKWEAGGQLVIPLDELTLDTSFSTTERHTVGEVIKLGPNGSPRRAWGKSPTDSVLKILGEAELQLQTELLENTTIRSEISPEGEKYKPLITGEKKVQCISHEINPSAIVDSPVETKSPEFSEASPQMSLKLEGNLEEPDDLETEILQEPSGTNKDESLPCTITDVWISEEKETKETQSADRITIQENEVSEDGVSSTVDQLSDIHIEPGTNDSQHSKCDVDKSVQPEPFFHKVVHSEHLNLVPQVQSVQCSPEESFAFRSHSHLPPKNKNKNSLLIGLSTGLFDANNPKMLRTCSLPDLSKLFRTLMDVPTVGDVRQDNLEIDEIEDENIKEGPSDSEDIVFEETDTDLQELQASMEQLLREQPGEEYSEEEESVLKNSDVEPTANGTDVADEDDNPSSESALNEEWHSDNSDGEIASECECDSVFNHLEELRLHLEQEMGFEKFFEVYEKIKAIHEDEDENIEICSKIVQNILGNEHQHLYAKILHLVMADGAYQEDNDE
As to conditions: at 0.1 µM.

For test [13], the target named is T5, Serine/threonine-protein kinase Nek1 (Homo sapiens). As to conditions: at 1 µM.
Test [14] concerns the target T6, Serine/threonine-protein kinase Nek2 (Homo sapiens) (UniProt P51955).
T6 sequence (whole entry): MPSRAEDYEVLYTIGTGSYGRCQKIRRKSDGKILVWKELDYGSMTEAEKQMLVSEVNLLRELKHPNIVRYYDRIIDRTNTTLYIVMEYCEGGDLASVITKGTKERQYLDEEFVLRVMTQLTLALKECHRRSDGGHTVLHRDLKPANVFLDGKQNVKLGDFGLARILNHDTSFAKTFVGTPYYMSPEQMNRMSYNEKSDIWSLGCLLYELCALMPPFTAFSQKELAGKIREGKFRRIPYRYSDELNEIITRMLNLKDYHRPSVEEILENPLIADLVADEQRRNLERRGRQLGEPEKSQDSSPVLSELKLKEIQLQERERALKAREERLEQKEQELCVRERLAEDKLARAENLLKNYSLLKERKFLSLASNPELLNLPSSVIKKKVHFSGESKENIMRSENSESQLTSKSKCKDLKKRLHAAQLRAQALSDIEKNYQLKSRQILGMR
As to conditions: at 0.1 µM.

For test [15], the target named is T6, Serine/threonine-protein kinase Nek2 (Homo sapiens). As to conditions: at 1 µM.
Test [16] deals with Serine/threonine-protein kinase Nek6 (Homo sapiens) (UniProt Q9HC98). As to conditions: at 0.1 µM.
For test [17] the target is unchanged. As to conditions: at 1 µM.
Test [18] has as its target Serine/threonine-protein kinase Nek7 (Homo sapiens) (UniProt Q8TDX7). As to conditions: at 0.1 µM.
For test [19] the target is unchanged. As to conditions: at 1 µM.
Test [20] has as its target T7, Serine/threonine-protein kinase Nek9 (Homo sapiens) (UniProt Q8TD19).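 Also: reported value is the mean percent inhibition of NEK9.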
T7 sequence (whole entry): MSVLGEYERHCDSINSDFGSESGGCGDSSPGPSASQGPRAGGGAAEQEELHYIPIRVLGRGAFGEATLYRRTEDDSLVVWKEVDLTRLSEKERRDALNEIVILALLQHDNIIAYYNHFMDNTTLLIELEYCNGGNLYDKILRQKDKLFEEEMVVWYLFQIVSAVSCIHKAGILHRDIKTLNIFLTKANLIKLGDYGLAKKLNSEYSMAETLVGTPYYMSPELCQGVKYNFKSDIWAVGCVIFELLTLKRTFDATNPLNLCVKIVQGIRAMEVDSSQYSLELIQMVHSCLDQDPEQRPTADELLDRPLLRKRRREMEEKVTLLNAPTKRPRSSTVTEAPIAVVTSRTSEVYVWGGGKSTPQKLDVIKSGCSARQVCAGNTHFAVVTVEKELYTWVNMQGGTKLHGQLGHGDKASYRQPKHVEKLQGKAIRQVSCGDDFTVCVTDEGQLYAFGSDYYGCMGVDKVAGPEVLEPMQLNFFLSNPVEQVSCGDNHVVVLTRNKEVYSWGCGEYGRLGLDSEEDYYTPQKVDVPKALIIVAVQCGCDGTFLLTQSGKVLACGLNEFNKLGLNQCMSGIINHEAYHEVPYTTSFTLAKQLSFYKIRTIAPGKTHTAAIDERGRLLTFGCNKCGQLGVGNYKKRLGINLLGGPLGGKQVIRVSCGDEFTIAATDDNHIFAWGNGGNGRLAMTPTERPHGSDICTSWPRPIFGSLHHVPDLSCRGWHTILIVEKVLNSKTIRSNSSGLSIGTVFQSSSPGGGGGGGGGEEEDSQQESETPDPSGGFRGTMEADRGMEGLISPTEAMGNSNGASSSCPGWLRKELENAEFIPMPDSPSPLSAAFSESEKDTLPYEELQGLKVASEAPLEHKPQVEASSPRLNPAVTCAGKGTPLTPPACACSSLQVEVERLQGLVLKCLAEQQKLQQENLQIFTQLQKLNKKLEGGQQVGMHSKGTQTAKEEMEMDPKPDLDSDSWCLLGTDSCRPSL
As to conditions: at 0.1 µM.

Sequence of Serine/threonine-protein kinase Nek7 (Homo sapiens) (Q8TDX7 whole entry, looked up): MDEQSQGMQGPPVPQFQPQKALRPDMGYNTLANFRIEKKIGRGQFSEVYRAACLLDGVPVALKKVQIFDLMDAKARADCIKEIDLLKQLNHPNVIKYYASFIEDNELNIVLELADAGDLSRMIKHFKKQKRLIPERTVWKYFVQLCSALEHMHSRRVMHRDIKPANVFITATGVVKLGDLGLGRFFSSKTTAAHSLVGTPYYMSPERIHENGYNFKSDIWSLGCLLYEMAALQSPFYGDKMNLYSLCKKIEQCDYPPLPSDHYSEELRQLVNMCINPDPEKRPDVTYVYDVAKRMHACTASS
Sequence of Casein kinase II subunit alpha (Homo sapiens) (P68400 whole entry, looked up): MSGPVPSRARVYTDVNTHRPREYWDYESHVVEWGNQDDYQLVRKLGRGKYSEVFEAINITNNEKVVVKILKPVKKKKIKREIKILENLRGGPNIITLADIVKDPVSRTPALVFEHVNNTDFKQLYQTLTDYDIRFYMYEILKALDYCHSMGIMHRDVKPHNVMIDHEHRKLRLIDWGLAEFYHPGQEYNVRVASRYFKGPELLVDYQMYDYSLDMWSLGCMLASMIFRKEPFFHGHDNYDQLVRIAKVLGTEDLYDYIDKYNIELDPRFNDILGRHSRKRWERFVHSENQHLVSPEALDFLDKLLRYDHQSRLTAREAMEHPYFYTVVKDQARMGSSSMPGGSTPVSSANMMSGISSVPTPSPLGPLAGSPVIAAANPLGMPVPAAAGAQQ
Sequence of Serine/threonine-protein kinase Nek6 (Homo sapiens) (Q9HC98 whole entry): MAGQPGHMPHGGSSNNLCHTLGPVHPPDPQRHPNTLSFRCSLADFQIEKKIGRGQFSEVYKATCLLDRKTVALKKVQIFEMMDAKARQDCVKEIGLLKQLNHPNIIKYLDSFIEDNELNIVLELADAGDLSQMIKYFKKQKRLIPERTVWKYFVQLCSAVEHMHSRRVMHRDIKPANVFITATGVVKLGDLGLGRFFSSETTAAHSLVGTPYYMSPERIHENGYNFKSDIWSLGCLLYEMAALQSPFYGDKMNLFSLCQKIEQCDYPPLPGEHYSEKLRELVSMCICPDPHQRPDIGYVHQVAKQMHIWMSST
Sequence of Sphingosine kinase 1 (Homo sapiens) (Q9NYA1 whole entry): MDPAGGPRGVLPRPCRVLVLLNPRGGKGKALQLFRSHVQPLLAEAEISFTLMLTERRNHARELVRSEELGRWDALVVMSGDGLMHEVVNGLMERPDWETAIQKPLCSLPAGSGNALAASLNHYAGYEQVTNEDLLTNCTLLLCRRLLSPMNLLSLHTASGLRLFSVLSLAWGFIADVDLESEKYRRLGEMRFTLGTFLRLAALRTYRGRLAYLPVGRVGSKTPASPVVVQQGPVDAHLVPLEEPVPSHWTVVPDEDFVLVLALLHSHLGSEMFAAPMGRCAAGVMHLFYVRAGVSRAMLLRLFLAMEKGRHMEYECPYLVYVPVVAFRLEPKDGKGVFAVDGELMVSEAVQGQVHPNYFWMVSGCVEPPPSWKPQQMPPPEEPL

A word on the inhibition: it is the change of the read-out against control, counted positive when it falls. In the case of `Fc1ccc(-c2nn3ccccc3c2-c2ccncc2)cc1`, the inhibition in test [1] is -4.19%; in [2], 0.23%; in [3] it was -0.19%; in test [4] it was -0.45%; in [5], 0.13%; in test [6], 2.86%. Further, the inhibition in [7] is -1.37%; in [8] it was 0.51%; in test [9], 0.63%; in test [10] it was 2.31%; in test [11] it was 0.04%; in [12], 1.98%. For the same compound, the inhibition in test [13] was 1.91%; in test [14], 1.2%; in [15] it was 1.45%; in test [16], 0.37%; in test [17], 1.47%; in test [18], 3.72%. Also, the inhibition in test [19] worked out at 2.56%; in test [20], 5.49%.

The values above are taken from ChEMBL document CHEMBL1961873, “Compounds: GSK PKIS; Assays: Nanosyn kinase panel” (2012).
